B1: ACGTTCCA (ssRNA)
RNA 1: GAGUUCUACAGUCCGACGAUCCCAACACGUUCCACACCUGGAAUUCUCGGGUGCCAA
RNA 2: UGGAGUGUGACAAUGGUGUUUG
DNA 1: GATCGTCGGACTGTAGAACTC
DNA 2: TTGGCACCCGAGAATTCCA
modifications: constant regions annealed to DNA blockers; guide miR-122 5' phosphate
B2: ACGTCCTA (ssRNA)
RNA 1: B1 RNA 1 with U31C, C33U
RNA 2: UGGAGUGUGACAAUGGUGUUUG
DNA 1: GATCGTCGGACTGTAGAACTC
DNA 2: TTGGCACCCGAGAATTCCA
modifications: constant regions annealed to DNA blockers; guide miR-122 5' phosphate
B3: GTGTCTCA (ssRNA)
RNA 1: B1 RNA 1 with A27G, C28U, U31C, C32U
RNA 2: UGGAGUGUGACAAUGGUGUUUG
DNA 1: GATCGTCGGACTGTAGAACTC
DNA 2: TTGGCACCCGAGAATTCCA
modifications: constant regions annealed to DNA blockers; guide miR-122 5' phosphate
B4: GTGCTCTG (ssRNA)
RNA 1: B1 RNA 1 with A27G, C28U, U30C, C33U, A34G
RNA 2: UGGAGUGUGACAAUGGUGUUUG
DNA 1: GATCGTCGGACTGTAGAACTC
DNA 2: TTGGCACCCGAGAATTCCA
modifications: constant regions annealed to DNA blockers; guide miR-122 5' phosphate
B5: GCGCCCCG (ssRNA)
RNA 1: B1 RNA 1 with A27G, U30C, U31C, A34G
RNA 2: UGGAGUGUGACAAUGGUGUUUG
DNA 1: GATCGTCGGACTGTAGAACTC
DNA 2: TTGGCACCCGAGAATTCCA
modifications: constant regions annealed to DNA blockers; guide miR-122 5' phosphate
B6: ACGCTCTG (ssRNA)
RNA 1: B1 RNA 1 with U30C, C33U, A34G
RNA 2: UGGAGUGUGACAAUGGUGUUUG
DNA 1: GATCGTCGGACTGTAGAACTC
DNA 2: TTGGCACCCGAGAATTCCA
modifications: constant regions annealed to DNA blockers; guide miR-122 5' phosphate
B7: ATGTTTTA (ssRNA)
RNA 1: B1 RNA 1 with C28U, C32U, C33U
RNA 2: UGGAGUGUGACAAUGGUGUUUG
DNA 1: GATCGTCGGACTGTAGAACTC
DNA 2: TTGGCACCCGAGAATTCCA
modifications: constant regions annealed to DNA blockers; guide miR-122 5' phosphate
B8: ACGTTTTA (ssRNA)
RNA 1: B1 RNA 1 with C32U, C33U
RNA 2: UGGAGUGUGACAAUGGUGUUUG
DNA 1: GATCGTCGGACTGTAGAACTC
DNA 2: TTGGCACCCGAGAATTCCA
modifications: constant regions annealed to DNA blockers; guide miR-122 5' phosphate
B9: GCGCCCCA (ssRNA)
RNA 1: B1 RNA 1 with A27G, U30C, U31C
RNA 2: UGGAGUGUGACAAUGGUGUUUG
DNA 1: GATCGTCGGACTGTAGAACTC
DNA 2: TTGGCACCCGAGAATTCCA
modifications: constant regions annealed to DNA blockers; guide miR-122 5' phosphate
B10: ATATCCCA (ssRNA)
RNA 1: B1 RNA 1 with C28U, G29A, U31C
RNA 2: UGGAGUGUGACAAUGGUGUUUG
DNA 1: GATCGTCGGACTGTAGAACTC
DNA 2: TTGGCACCCGAGAATTCCA
modifications: constant regions annealed to DNA blockers; guide miR-122 5' phosphate
B11: ACGTCTTA (ssRNA)
RNA 1: B1 RNA 1 with U31C, C32U, C33U
RNA 2: UGGAGUGUGACAAUGGUGUUUG
DNA 1: GATCGTCGGACTGTAGAACTC
DNA 2: TTGGCACCCGAGAATTCCA
modifications: constant regions annealed to DNA blockers; guide miR-122 5' phosphate
B12: ATGCCCCA (ssRNA)
RNA 1: B1 RNA 1 with C28U, U30C, U31C
RNA 2: UGGAGUGUGACAAUGGUGUUUG
DNA 1: GATCGTCGGACTGTAGAACTC
DNA 2: TTGGCACCCGAGAATTCCA
modifications: constant regions annealed to DNA blockers; guide miR-122 5' phosphate
B13: ACGCCCTA (ssRNA)
RNA 1: B1 RNA 1 with U30C, U31C, C33U
RNA 2: UGGAGUGUGACAAUGGUGUUUG
DNA 1: GATCGTCGGACTGTAGAACTC
DNA 2: TTGGCACCCGAGAATTCCA
modifications: constant regions annealed to DNA blockers; guide miR-122 5' phosphate
B14: GTGTCTTA (ssRNA)
RNA 1: B1 RNA 1 with A27G, C28U, U31C, C32U, C33U
RNA 2: UGGAGUGUGACAAUGGUGUUUG
DNA 1: GATCGTCGGACTGTAGAACTC
DNA 2: TTGGCACCCGAGAATTCCA
modifications: constant regions annealed to DNA blockers; guide miR-122 5' phosphate
B15: GTGCCCCA (ssRNA)
RNA 1: B1 RNA 1 with A27G, C28U, U30C, U31C
RNA 2: UGGAGUGUGACAAUGGUGUUUG
DNA 1: GATCGTCGGACTGTAGAACTC
DNA 2: TTGGCACCCGAGAATTCCA
modifications: constant regions annealed to DNA blockers; guide miR-122 5' phosphate
B16: GCGCTTCA (ssRNA)
RNA 1: B1 RNA 1 with A27G, U30C, C32U
RNA 2: UGGAGUGUGACAAUGGUGUUUG
DNA 1: GATCGTCGGACTGTAGAACTC
DNA 2: TTGGCACCCGAGAATTCCA
modifications: constant regions annealed to DNA blockers; guide miR-122 5' phosphate
B17: ACACTCTG (ssRNA)
RNA 1: B1 RNA 1 with G29A, U30C, C33U, A34G
RNA 2: UGGAGUGUGACAAUGGUGUUUG
DNA 1: GATCGTCGGACTGTAGAACTC
DNA 2: TTGGCACCCGAGAATTCCA
modifications: constant regions annealed to DNA blockers; guide miR-122 5' phosphate
B18: ATACTCCA (ssRNA)
RNA 1: B1 RNA 1 with C28U, G29A, U30C
RNA 2: UGGAGUGUGACAAUGGUGUUUG
DNA 1: GATCGTCGGACTGTAGAACTC
DNA 2: TTGGCACCCGAGAATTCCA
modifications: constant regions annealed to DNA blockers; guide miR-122 5' phosphate
B19: GTGCCTCA (ssRNA)
RNA 1: B1 RNA 1 with A27G, C28U, U30C, U31C, C32U
RNA 2: UGGAGUGUGACAAUGGUGUUUG
DNA 1: GATCGTCGGACTGTAGAACTC
DNA 2: TTGGCACCCGAGAATTCCA
modifications: constant regions annealed to DNA blockers; guide miR-122 5' phosphate
B20: ACACCTTG (ssRNA)
RNA 1: B1 RNA 1 with G29A, U30C, U31C, C32U, C33U, A34G
RNA 2: UGGAGUGUGACAAUGGUGUUUG
DNA 1: GATCGTCGGACTGTAGAACTC
DNA 2: TTGGCACCCGAGAATTCCA
modifications: constant regions annealed to DNA blockers; guide miR-122 5' phosphate

Residue numbers refer to the chain shown, from its start.

Chain of AGO2 A367P (Q9UKV8 whole entry A367P/S387D/S824A/S828D/S831D/S834A): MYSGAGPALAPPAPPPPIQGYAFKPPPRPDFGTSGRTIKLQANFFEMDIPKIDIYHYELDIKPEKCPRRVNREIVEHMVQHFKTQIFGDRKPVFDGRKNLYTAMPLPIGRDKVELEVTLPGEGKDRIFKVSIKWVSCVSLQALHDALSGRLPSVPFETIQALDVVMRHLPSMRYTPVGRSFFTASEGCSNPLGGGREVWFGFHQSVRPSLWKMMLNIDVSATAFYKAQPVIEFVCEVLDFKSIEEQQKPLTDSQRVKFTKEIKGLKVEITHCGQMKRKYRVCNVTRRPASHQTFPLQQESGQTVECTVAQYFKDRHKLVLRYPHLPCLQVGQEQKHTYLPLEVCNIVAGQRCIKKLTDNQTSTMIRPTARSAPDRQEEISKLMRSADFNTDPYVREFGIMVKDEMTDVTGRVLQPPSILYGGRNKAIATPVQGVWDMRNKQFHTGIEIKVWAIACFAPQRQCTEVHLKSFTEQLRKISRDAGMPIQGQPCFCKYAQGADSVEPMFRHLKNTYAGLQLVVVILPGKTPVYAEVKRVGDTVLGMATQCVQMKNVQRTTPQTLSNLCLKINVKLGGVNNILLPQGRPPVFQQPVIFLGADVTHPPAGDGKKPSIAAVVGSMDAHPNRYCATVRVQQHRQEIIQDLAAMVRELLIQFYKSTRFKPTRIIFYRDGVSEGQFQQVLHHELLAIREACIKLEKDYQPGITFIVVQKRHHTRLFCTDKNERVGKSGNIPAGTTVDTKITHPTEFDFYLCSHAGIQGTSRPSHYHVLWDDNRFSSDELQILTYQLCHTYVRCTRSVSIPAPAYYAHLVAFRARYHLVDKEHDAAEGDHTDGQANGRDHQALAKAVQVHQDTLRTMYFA
Chain of AGO2 WT (phosphosite mutant background) (Q9UKV8 whole entry S387D/S824A/S828D/S831D/S834A): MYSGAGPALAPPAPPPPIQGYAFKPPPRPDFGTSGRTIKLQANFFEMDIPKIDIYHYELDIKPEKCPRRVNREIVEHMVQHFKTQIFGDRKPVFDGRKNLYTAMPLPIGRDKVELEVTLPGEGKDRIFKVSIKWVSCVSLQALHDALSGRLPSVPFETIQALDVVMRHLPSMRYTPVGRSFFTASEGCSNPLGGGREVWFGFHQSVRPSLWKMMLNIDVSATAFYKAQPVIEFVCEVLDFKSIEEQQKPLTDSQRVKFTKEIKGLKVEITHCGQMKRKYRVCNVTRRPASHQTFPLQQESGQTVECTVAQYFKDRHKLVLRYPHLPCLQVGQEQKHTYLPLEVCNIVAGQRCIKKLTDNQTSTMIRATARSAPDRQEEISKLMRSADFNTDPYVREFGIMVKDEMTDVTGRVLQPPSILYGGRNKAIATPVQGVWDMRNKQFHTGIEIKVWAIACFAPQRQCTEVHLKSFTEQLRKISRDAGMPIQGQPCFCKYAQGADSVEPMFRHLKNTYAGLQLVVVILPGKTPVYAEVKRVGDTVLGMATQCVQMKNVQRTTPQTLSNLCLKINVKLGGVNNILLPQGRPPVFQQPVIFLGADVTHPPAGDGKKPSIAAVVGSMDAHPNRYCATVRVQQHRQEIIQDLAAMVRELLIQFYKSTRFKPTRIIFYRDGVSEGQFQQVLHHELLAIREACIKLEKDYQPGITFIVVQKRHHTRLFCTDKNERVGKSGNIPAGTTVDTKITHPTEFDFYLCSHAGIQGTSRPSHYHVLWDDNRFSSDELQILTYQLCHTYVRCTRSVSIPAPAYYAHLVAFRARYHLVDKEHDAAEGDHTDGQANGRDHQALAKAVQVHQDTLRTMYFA
Chain of AGO2 F182del (Q9UKV8 other isoform, or with tags, fused parts or gaps S387D;S824A;S828D;S831D;S834A;del182-182): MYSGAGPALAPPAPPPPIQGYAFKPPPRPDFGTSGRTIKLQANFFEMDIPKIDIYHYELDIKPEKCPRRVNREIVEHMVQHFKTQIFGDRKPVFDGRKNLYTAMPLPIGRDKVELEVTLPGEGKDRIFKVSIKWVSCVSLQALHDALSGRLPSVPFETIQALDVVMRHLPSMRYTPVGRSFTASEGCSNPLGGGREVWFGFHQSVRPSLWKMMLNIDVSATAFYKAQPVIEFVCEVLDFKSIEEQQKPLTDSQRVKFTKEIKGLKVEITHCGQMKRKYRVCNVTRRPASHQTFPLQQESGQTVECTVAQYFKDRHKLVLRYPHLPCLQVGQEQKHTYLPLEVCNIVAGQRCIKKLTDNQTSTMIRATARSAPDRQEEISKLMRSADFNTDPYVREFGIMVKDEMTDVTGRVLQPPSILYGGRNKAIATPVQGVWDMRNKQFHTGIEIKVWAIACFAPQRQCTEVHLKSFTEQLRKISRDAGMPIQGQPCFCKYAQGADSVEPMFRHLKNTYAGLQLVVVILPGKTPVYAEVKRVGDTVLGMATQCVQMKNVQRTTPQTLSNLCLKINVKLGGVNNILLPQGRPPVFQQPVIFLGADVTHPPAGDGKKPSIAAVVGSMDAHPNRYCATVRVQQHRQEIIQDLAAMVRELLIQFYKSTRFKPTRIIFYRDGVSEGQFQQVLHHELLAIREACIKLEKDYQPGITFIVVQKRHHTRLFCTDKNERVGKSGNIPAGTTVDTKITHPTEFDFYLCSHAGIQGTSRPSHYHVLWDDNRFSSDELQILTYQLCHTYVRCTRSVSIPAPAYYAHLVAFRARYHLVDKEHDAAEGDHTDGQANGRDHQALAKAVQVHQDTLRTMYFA
Chain of AGO2 T357M (Q9UKV8 whole entry T357M/S387D/S824A/S828D/S831D/S834A): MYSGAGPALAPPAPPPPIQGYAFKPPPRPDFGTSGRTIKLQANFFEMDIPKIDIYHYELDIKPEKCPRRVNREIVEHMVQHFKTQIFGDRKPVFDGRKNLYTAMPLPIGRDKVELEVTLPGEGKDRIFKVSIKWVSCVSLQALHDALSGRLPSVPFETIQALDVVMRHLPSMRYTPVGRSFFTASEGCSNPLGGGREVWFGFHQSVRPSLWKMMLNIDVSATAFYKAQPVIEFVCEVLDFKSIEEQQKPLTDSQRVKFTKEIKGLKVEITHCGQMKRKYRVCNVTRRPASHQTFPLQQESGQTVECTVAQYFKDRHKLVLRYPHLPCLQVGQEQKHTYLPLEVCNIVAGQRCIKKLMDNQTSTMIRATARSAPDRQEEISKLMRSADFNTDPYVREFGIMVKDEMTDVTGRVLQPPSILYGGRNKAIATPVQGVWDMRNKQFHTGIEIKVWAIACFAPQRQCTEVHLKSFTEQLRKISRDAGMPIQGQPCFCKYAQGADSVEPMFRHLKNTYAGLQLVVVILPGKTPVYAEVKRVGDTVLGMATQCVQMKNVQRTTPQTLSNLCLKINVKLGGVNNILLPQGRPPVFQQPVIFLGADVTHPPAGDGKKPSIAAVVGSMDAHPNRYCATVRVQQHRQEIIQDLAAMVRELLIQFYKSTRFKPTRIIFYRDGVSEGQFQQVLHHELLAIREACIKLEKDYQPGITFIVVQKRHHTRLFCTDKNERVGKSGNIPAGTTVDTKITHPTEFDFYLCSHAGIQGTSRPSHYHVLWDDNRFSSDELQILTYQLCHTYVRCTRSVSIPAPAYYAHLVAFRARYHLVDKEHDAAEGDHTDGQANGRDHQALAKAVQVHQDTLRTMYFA

One assay concerns the target AGO2 WT (phosphosite mutant background) (Homo sapiens, UniProt Q9UKV8 1-859, S387D;S824A;S828D;S831D;S834A). Nature of the assay: RNA Bind-n-Seq (nitrocellulose filter binding and sequencing); miR-122 guide loaded in AGO2; 60 min incubation; 30 mM Tris pH 8.0, 100 mM potassium acetate, 2 mM magnesium acetate, 0.5 mM TCEP, 0.005% NP-40, 0.01 mg/ml yeast tRNA; 3 nM AGO2-miR-122, 100 nM RNA library; 60; high values mean tight binding. The settings on record: protein: recombinant; tags: His6 (N-terminal, pFastBac HTA). A digest of the protocol: (§1)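 Fold enrichment is each target's read fraction divided by its read fraction in the input library. Sf9 insect cells expressed His-tagged AGO2 from baculovirus; the protein was loaded with a synthetic guide RNA and purified by Ni-NTA and a biotinylated capture oligo. The bound RNA was extracted, reverse-transcribed, barcode-amplified and sequenced on Illumina.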
In the case of B1, the binding signal is 0.137 fold enrichment over input.
Same read-out and setting: under B3 stands 0.126 fold enrichment over input; under B4, 0.123 fold enrichment over input.
On the same count and under the same terms, under B5 stands 0.12 fold enrichment over input; under B6, 0.132 fold enrichment over input.
Still for that read-out and setting: with B7 the figure was 0.12 fold enrichment over input.
B11: the binding signal was 0.13 fold enrichment over input.
Take B15: the binding signal is 0.123 fold enrichment over input.
Same read-out and setting: with B16 the figure was 0.123 fold enrichment over input.
In the case of B17, the binding signal was 0.933 fold enrichment over input.
As for B18, the binding signal is 1.32 fold enrichment over input.
Still for that read-out and setting: under B19 stands 0.122 fold enrichment over input.

A further assay deals with AGO2 L192P (Homo sapiens, UniProt Q9UKV8 1-859, L192P;S387D;S824A;S828D;S831D;S834A). The description is as above. The conditions noted are these: protein: recombinant; tags: His6 (N-terminal, pFastBac HTA). The essentials: as §1
Chain of AGO2 L192P (Q9UKV8 whole entry L192P/S387D/S824A/S828D/S831D/S834A): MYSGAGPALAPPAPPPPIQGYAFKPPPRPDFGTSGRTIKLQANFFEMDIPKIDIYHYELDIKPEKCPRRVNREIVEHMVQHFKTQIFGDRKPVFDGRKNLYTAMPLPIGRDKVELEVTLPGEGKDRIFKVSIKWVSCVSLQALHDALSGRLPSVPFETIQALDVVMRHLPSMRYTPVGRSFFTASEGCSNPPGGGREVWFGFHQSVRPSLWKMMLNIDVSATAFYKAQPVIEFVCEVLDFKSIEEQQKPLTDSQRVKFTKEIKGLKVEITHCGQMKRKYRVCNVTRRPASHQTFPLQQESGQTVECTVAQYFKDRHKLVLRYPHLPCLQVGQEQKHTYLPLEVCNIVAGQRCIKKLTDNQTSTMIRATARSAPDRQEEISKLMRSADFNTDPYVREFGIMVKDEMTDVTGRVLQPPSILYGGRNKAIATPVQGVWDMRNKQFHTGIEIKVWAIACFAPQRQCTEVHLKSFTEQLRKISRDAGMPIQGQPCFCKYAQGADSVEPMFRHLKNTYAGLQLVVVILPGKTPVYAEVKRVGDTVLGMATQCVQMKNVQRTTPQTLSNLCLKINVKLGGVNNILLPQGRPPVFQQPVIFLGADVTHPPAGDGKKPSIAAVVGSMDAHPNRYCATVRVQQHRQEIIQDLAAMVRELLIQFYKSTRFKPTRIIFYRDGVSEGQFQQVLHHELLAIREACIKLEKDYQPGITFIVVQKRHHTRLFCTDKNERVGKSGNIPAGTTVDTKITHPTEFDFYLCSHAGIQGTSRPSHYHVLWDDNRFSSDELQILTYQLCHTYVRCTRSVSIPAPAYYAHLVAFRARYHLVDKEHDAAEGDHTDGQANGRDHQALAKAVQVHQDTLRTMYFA
Consider B1, for which the binding signal was 0.603 fold enrichment over input.
The same measure, in the same setting: under B2 stands 0.475 fold enrichment over input; under B3, 0.486 fold enrichment over input; under B4, 0.483 fold enrichment over input.
With B5, the binding signal was 0.438 fold enrichment over input.
In the case of B6, the binding signal is 0.394 fold enrichment over input.
In the case of B7, the binding signal is 0.492 fold enrichment over input.
For B8, the binding signal was 0.447 fold enrichment over input.
Still for that read-out and setting: under B9 stands 0.498 fold enrichment over input.
As for B10, the binding signal was 0.464 fold enrichment over input.
On the same count and under the same terms, under B11 stands 0.525 fold enrichment over input.
Take B12: the binding signal is 0.494 fold enrichment over input.
Same read-out and setting: under B13 stands 0.505 fold enrichment over input; under B14, 0.461 fold enrichment over input.
Same read-out and setting: with B15 the figure was 0.464 fold enrichment over input; with B16, 0.498 fold enrichment over input; with B17, 0.807 fold enrichment over input.
Turning to B18, the binding signal was 4.64 fold enrichment over input.
For B19, the binding signal is 0.533 fold enrichment over input.
In the case of B20, the binding signal was 0.422 fold enrichment over input.

The next assay concerns the target AGO2 A367P (Homo sapiens, UniProt Q9UKV8 1-859, A367P;S387D;S824A;S828D;S831D;S834A). Described as above. The conditions noted are these: protein: recombinant; tags: His6 (N-terminal, pFastBac HTA). The essentials:
as §1
B1: the binding signal is 0.333 fold enrichment over input.
On the same count and under the same terms, under B2 stands 0.205 fold enrichment over input; under B3, 0.222 fold enrichment over input; under B4, 0.182 fold enrichment over input.
With B5, the binding signal is 0.18 fold enrichment over input.
Consider B6, for which the binding signal was 0.169 fold enrichment over input.
In the case of B7, the binding signal was 0.247 fold enrichment over input.
On the same count and under the same terms, with B8 the figure was 0.21 fold enrichment over input; with B9, 0.192 fold enrichment over input; with B10, 0.195 fold enrichment over input.
The same measure, in the same setting: with B11 the figure was 0.269 fold enrichment over input; with B12, 0.191 fold enrichment over input; with B13, 0.194 fold enrichment over input.
The same measure, in the same setting: under B14 stands 0.173 fold enrichment over input; under B15, 0.227 fold enrichment over input.
Consider B16, for which the binding signal was 0.238 fold enrichment over input.
B17: the binding signal is 0.794 fold enrichment over input.
Still for that read-out and setting: under B18 stands 6.04 fold enrichment over input; under B19, 0.232 fold enrichment over input.
Still for that read-out and setting: under B20 stands 0.169 fold enrichment over input.

The next assay addresses AGO2 T357M (Homo sapiens, UniProt Q9UKV8 1-859, T357M;S387D;S824A;S828D;S831D;S834A). The description is as above. The settings on record: protein: recombinant; tags: His6 (N-terminal, pFastBac HTA). The essentials: as §1
With B1, the binding signal was 0.66 fold enrichment over input.
On the same count and under the same terms, with B2 the figure was 0.603 fold enrichment over input; with B3, 0.585 fold enrichment over input; with B4, 0.67 fold enrichment over input.
Still for that read-out and setting: with B5 the figure was 0.745 fold enrichment over input.
Same read-out and setting: under B6 stands 0.539 fold enrichment over input; under B7, 0.607 fold enrichment over input.
B8: the binding signal was 0.571 fold enrichment over input.
Still for that read-out and setting: under B9 stands 0.741 fold enrichment over input; under B10, 0.568 fold enrichment over input.
The same measure, in the same setting: under B11 stands 0.643 fold enrichment over input; under B12, 0.652 fold enrichment over input; under B13, 0.681 fold enrichment over input.
As for B14, the binding signal was 0.599 fold enrichment over input.
Turning to B15, the binding signal is 0.677 fold enrichment over input.
Turning to B16, the binding signal is 0.703 fold enrichment over input.
Take B17: the binding signal was 0.868 fold enrichment over input.
On the same count and under the same terms, under B18 stands 1.16 fold enrichment over input; under B19, 0.687 fold enrichment over input; under B20, 0.452 fold enrichment over input.

The target in a further assay is AGO2 F182del (Homo sapiens, UniProt Q9UKV8 1-859, S387D;S824A;S828D;S831D;S834A;del182-182). Described as above. The settings on record: protein: recombinant; tags: His6 (N-terminal, pFastBac HTA). A digest of the protocol:
as §1
Take B1: the binding signal is 0.976 fold enrichment over input.
On the same count and under the same terms, with B2 the figure was 0.187 fold enrichment over input; with B3, 0.387 fold enrichment over input; with B6, 0.149 fold enrichment over input.
As to B7, the binding signal was 0.21 fold enrichment over input.
Consider B8, for which the binding signal is 0.204 fold enrichment over input.
On to B10, for which the binding signal is 0.249 fold enrichment over input.
On the same count and under the same terms, with B11 the figure was 0.333 fold enrichment over input.
Still for that read-out and setting: under B12 stands 0.191 fold enrichment over input; under B15, 0.158 fold enrichment over input; under B16, 0.289 fold enrichment over input.
Turning to B17, the binding signal was 2.4 fold enrichment over input.
The same measure, in the same setting: under B18 stands 8.59 fold enrichment over input.
On the same count and under the same terms, under B19 stands 0.326 fold enrichment over input; under B20, 0.318 fold enrichment over input.
